In PubChem BioAssay AID953 (National Center for Advancing Translational Sciences (NCATS), 2007):
Some of the results follow. Inconclusive results are not listed. Active and inactive are the calls of the source. Calls come from the whole dose curve; as a rule, active = well fitted curve in the direction sought with a large enough effect; inconclusive = small, poorly fitted or top-dose-only effect, or effect the other way, or another doubt; inactive = no such curve, though single readings can be large or run the other way.

Experiment: Confirmation Concentration-Response Assay for Agonists of the Thyroid Stimulating Hormone Receptor: Activators of Intracellular cAMP Concentrations in Parental HEK 293
Description: NIH Chemical Genomics Center [NCGC] NIH Molecular Libraries Screening Centers Network [MLSCN] MLSCN Grant: 1 X01 MH080680-01 PI Name: Dr. Marvin Gershengorn NCGC Assay Overview: This cell based assay utilized a cyclic nucleotide gated ion channel (CNG) as a biosensor for cAMP induction. HEK 293 cells stably expressing the modified CNG were purchased from BD biosciences (http://www.atto.com/products/actone/features_benefits.shtml) . Stimulation of cAMP production causes the CNG to open and subsequent membrane depolarization to occur. A fluorescent membrane potential dye (BD biosciences) was utilized to detect cAMP stimulation in cells. The cells were maintained in DMEM medium (Invitrogen) containing 10 % FBS (Hyclone), 100 units/ml Penicillin, 100 ug/ml Streptomycin (Invitrogen), and 250 ug/ml Geneticin (Invitrogen) and 1 ug/ml Puromycin (Invitrogen) at 37C in 5% CO2. […]
NCGC Assay Protocol Summary: High Throughput Screening. […] 23 nl/well compound or control was then added to the assay plates, which were incubated for additional 30 min before reading a Envision fluorescence plate reader (Perkin Elmer) in bottom-read mode for fluorescence intensity (emission at 590 nm). Keywords: cAMP, CNG Ion Channel, quantitative high throughput screening, qHTS, HTS, probe identification, CNG, cAMP, cyclic nucleotide gated ion channel PubChem

| Compound | outcome |
| --- | --- |
| CCOC(=O)C1=C(C)OC(N)=C(C(=O)OC)C12C(=O)Nc1ccc(Br)cc12 (configuration not stated) | inactive |
| C=CCN1C(=O)C2(C(C(=O)OCC)=C(N)Oc3c2c(=O)oc2ccccc32)c2ccccc21 (configuration not stated) | inactive |
